In PubChem BioAssay (NCI):
Compounds without any hit were thinned out: in the full panel of roughly 83,000, 20% have a hit.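 Cells were grown in 96-well plates and exposed to the test compound at a single concentration for 48 hours; results are reported as percent growth, with values below 10 considered active.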 Values without a mark were called inactive. Active and inactive are the calls of the source.

Columns and labels:
Assay in all cases: NCI-60 one-dose screen, 48 h (100 = growth as untreated, 0 = no growth, -100 = all killed)
Details in all cases: 10 µM unless noted
SR leukemia = test system: SR leukemia
RPMI-8226 leukemia = test system: RPMI-8226 leukemia
OVCAR-8 ovarian = test system: OVCAR-8 ovarian
OVCAR-5 ovarian = test system: OVCAR-5 ovarian
OVCAR-4 ovarian = test system: OVCAR-4 ovarian
SK-OV-3 ovarian = test system: SK-OV-3 ovarian
IGROV1 ovarian = test system: IGROV1 ovarian
OVCAR-3 ovarian = test system: OVCAR-3 ovarian
HS 578T breast = test system: HS 578T breast
NCI/ADR-RES ovarian = test system: NCI/ADR-RES ovarian

SMILES | growth (SR leukemia) | growth (RPMI-8226 leukemia) | growth (OVCAR-8 ovarian) | growth (OVCAR-5 ovarian) | growth (OVCAR-4 ovarian) | growth (SK-OV-3 ovarian) | growth (IGROV1 ovarian) | growth (OVCAR-3 ovarian) | growth (HS 578T breast) | growth (NCI/ADR-RES ovarian)
CC(C)Sc1nc(-c2ccc(Br)cc2)c(C#N)c(N2CCCCC2)n1 | 106% | 98.8% | 98.6% | 88.7% | 95.1% | 110% | 104% | 104% | 107% | 102%
COc1ccc(-c2ccc(O)c(C(=O)/C=C/c3cc(OC)c(OC)c(OC)c3)c2)cc1 | 56.2% | 24.7% | 71.8% | 106% | 79.6% | 77.6% | 78.3% | 93.7% | 113% | 69.9%
COc1ccc(C2CC(c3ccc(Nc4ccnc5cc(Cl)ccc45)cc3)=NN2C(C)=O)cc1 (stereo not given) | -9.45% (active) | 33.8% | 72.8% | 94.2% | 59% | 101% | 74.4% | 64.2% | 62.7% | 67.7%
C[C@H]1c2cccc(O)c2C(O)=C2C(=O)[C@]3(O)C(O)=C(C(N)=O)C(=O)[C@@H](N(C)C)[C@@H]3[C@@H](O)[C@@H]21 | 30% | 27% | 33.5% | 78.4% | 66.8% | 70.2% | 21.4% | 49% | 69.8% | 66%
O=C(CSc1ncc(-c2ccccc2)n1-c1ccccc1)Nc1ccc(-c2nc3ccccc3s2)cc1 | 73% | 65.5% | 27.2% | 82.5% | 52.5% | 116% | 73.4% | 95.4% | 91.9% | 61.2%
NS(=O)(=O)c1ccc(-n2ncc3c(NC4CCCCC4)ncnc32)cc1 | 63.1% | 91% | 89.2% | 90.9% | 97.9% | 108% | 78% | 128% | 98.8% | 88.6%
Cc1ccc(C2=NNC(c3sc(Cl)nc3Cl)C2)cc1 (stereo not given) | 3.24% (active) | 97.9% | 100% | 116% | 84.7% | 88.4% | 80.6% | 101% | 116% | 94.5%
COc1cc2c(cc1OC)C(CC1(O)CCCCC1)N(S(=O)(=O)c1ccc(C)cc1)CC2 (stereo not given) | -10.4% [100 µM] (active) | 16.7% [100 µM] | 26.8% [100 µM] | 76.2% [100 µM] | 25.4% [100 µM] | 80% [100 µM] | 53.6% [100 µM] | -15.5% [100 µM] (active) | 57.3% [100 µM] | 34.5% [100 µM]
COc1cnc2c(c1)C(=O)c1c-2n(CCCN2CCC(O)CC2)c(=O)c2cc(F)ccc12 | 0.0108% (active) | -26.2% (active) | -6.45% (active) | -8.07% (active) | -0.215% (active) | -31.6% (active) | 1.69% (active) | -8.34% (active) | 27.7% | 0.114% (active)
C=CCN(/C=C/CN(CC=C)CC=C)CC=C | 85.3% | 95.8% | 95.8% | 104% | 91.7% | 103% | 96.3% | 105% | 109% | 107%
OC(c1ccccc1)C(NCc1ccccc1)c1ccccc1 (stereo not given) | 103% | 84.3% | 109% | 88.6% | 94.3% | 101% | 96.7% | 111% | 107% | 85.1%
O=C(O)CCC(=O)OC[C@@H](NC(=O)C(Cl)Cl)[C@H](O)c1ccc([N+](=O)[O-])cc1 | 95.9% | 89.5% | 94.4% | 93.5% | 102% | 107% | 97.2% | 121% | 111% | 101%
CSc1nc2nc3c(c(-c4ccc(C)cc4)c2c(=O)[nH]1)CN(C)C/C3=C\c1ccc(C)cc1 | 86.9% | 84.2% | 105% | 115% | 92.8% | 112% | 96.8% | 116% | 95.8% | 94.7%
